Laboratory results: the GenesisPotency data set
About 35 (3%) of roughly 1,300 compounds were called active. Roughly 48% stayed inconclusive and do not appear here. This is one part of a sample in which actives are shown more often than they occur. Calls follow the shape of the dose curve; as a rule, active = well fitted inhibition curve with a large enough effect; inconclusive = small, poorly fitted or top-dose-only effect, or effect the other way; inactive = flat fitted curve, though single readings scatter.

Molecular target: T1, ATP-dependent 6-phosphofructokinase, Trypanosoma brucei brucei (UniProt O15648)
T1 sequence (whole entry): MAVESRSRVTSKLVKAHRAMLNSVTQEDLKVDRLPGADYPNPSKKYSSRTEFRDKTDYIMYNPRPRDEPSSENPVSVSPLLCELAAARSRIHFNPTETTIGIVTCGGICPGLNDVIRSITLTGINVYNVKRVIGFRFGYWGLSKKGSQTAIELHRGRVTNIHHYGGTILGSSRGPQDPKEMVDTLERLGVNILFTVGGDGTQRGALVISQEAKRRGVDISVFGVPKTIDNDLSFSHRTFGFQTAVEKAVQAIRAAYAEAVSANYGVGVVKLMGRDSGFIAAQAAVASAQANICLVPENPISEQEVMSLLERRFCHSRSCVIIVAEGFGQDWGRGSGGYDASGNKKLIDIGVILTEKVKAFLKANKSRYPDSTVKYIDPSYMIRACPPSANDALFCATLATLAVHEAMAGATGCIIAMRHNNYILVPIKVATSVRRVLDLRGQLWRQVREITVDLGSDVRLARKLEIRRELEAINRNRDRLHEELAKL
Assay: qHTS Validation Assay to Find Inhibitors of T. brucei phosphofructokinase (AID 485368)

Compound | outcome
N.N.[Cl][Pt][Cl] | active
